# Assay outcomes: PubChem BioAssay, Broad Institute
# The list is a sample of the results.
# aSyn 5UTR act – Activators via SNCA 5'UTR binding, MLPCN | AID 1814, 2009 | alpha-synuclein 5'UTR reporter, activators screen | 7.1% of 300,000 active | activity score, % (tested at 7.5 µM), hits read low; in the data active = activity score below about -60%
# The depositor's hits bear a star.
SMILES,aSyn 5UTR act
O=C(NCCSC1CCCCC1)c1ccccc1,-67*
Cc1cc(/C=N/n2cnnc2)c(C)n1-c1ccc(OCc2ccc(Cl)cc2Cl)cc1,113
CC(=O)c1sc(N/N=C/c2cccc([N+](=O)[O-])c2)nc1C,-170*
CCOc1ccc(-c2noc(CCC(=O)O)n2)cc1,60
c1ccc(C2CCC3(CC2)Oc2ccccc2C2CC(c4cccnc4)=NN23)cc1 (stereo unspecified),-86*
Cc1cc(=O)oc2cc(NC(=O)c3c(Cl)cnn3C)ccc12,-76*
CC(C)NC(=O)c1cc(-c2cccs2)on1,-127*
CCOc1ccc2nc(SCC(=O)N(C)C)[nH]c2c1,-92*
Cc1cccn2cc(CSc3ccccc3N)nc12,-117*
COc1cccc(N(C(=O)c2nc3nccc(C)n3n2)c2nc3ccccc3s2)c1,-185*
CC(C)Oc1cccc(C(=O)Nc2ccc(N3CCN(C)CC3)cc2)c1,-76*
CCOC(=O)/C=c1\s/c(=C\c2c(OC)ccc3ccccc23)c(=O)n1CC(=O)NCC1CCCO1 (stereo unspecified),71
CCn1c(=O)c2cc(C(=O)NC(C)C)sc2c2ccccc21,-79*
Cc1ccc(C(=O)OCc2nc3ccccc3s2)o1,-103*
CCN(CC)S(=O)(=O)c1cccc(C(=O)Nc2cccc(C)c2)c1,-124*
Oc1cccc(/C=N/N=C/c2cccc(O)c2O)c1O,-70*
O=C(Nc1nc2c(s1)CCCC2=O)c1cnccn1,-88*
CS(=O)(=O)Nc1ccccc1C(=O)N1CCN(c2ccccc2)CC1,-73*
COc1cccc2oc3ccc(C#CC4(N)CCCCC4)cc3c(=O)c12,-62*
Cc1cccc(Cn2c(O)c(N=NC(=S)Nc3ccccc3F)c3ccccc32)c1,61
CC(=O)c1sc(N/N=C\c2ccc(N(C)C)cc2)nc1C,-135*
CC1CCN(S(=O)(=O)c2ccc(C(=O)Nc3ccccn3)cc2)CC1,-120*
CC1(C)CC(=O)C(C(=O)/C=C/c2ccco2)C(=O)C1,-73*
COC(=O)/C(=C/Nc1cccc2ccccc12)[N+](=O)[O-],-68*
O=C(CSc1nc2ccccc2[nH]1)c1ccccc1F,-162*
SMILES,aSyn 5UTR act
O=C(Nc1nc2cc3c(cc2s1)OCO3)c1ccco1,80
O=C(CCN1C(=O)S/C(=C\C=C\c2ccccc2)C1=O)Nc1ccc(O)cc1,-204*
O=[N+]([O-])c1ncccc1OCc1ccc(Cl)c(Cl)c1,-121*
COc1cccc(C(=O)NNC(=O)c2ccccc2)c1,-113*
COc1ccc(-c2cc3ccc(OCC(C)=O)cc3oc2=O)cc1OC,-125*
CCOC(=O)C1=C(C)C/C(=N\NC(=O)c2ccccc2O)CC1,-79*
O=C(Nc1ccc(F)cc1)Nc1ccc2ccccc2n1,-106*
Cc1cccc(NC(=S)NNC(=O)c2ccc3c(c2)OCO3)c1,-211*
Cc1ccc(C(=O)Nc2cccc(-c3ccc(N4CCOCC4)nn3)c2)cc1[N+](=O)[O-],-76*
O=C(COC(=O)CC1CCCC1)Nc1cc2c(cc1Cl)C(=O)c1ccccc1C2=O,-169*
CCOc1ccc(-c2cnc3ccccc3n2)cc1,92
Cc1nn(-c2ccccc2)c(/N=C/c2ccccc2O)c1-c1ccccc1,-176*
Cc1ccc(CNc2ccc3c(c2)nc(C)n3C)cc1,-64*
CCOc1ccccc1C(=O)Nc1nnc(CC)s1,-93*
Cc1cc(C)nc(SCC(=O)NC2=NN=C(c3ccc(Br)cc3)CS2)n1,-74*
Cc1ccc(NC(=O)c2cnc3ccccc3n2)cc1C,-96*
Nc1[nH]c(N=NC(=O)c2ccc(F)cc2)c2ccccc12,-147*
O=C(Cc1cccc2ccccc12)Nc1ccc(-c2cc3ccccc3oc2=O)cc1,65
Cc1nnc(SCc2nc3ccccc3s2)n1-c1ccccc1,-195*
Cn1c(=S)[nH]c2sc3c(c2c1=O)CCC(C(C)(C)C)C3 (stereo unspecified),-87*
CCOC(=O)c1ccc(NC(=O)c2cccc(S(=O)(=O)N3c4ccccc4CC3C)c2)s1 (stereo unspecified),83
CCn1c(SCC(=O)c2cc(C)n(CC3CCCO3)c2C)nc2ccccc21 (stereo unspecified),-119*
COc1ccc(NC(=O)C2Cc3ccccc3O/C2=N\O)cc1 (stereo unspecified),-82*
O=C(O)c1ccccc1NN=C1CCCCC1,-192*
C=CCSc1nncn1/N=C/c1ccc(OC)cc1,-99*
SMILES,aSyn 5UTR act
O=C(/C=C1\SC(=O)N(CC(=O)Nc2ccc(F)cc2)C1=O)Nc1ccc(Cl)cc1,-196*
COc1ccccc1N1CCN(Cc2cc(Br)c(O)c3ncccc23)CC1,77
CC(C)Cc1ccc(C(C)C(N)=NCCc2ccccc2)cc1 (stereo unspecified),-75*
S=c1nc(NCCc2ccccc2Cl)c2ccccc2[nH]1,-114*
CCc1ccc(NC2=NCC(c3ccccc3)S2)cc1 (stereo unspecified),-140*
Fc1ccc(F)c(C2=NNC(=NCC3CCCO3)SC2)c1 (stereo unspecified),-118*
COC(=O)c1ccc(NC(=O)c2cccc(Cl)c2)o1,-86*
COc1ccccc1-n1cc2ccc([N+](=O)[O-])cc2n1,-119*
COc1ccc2nc(Nc3nc4cc5c(cc4s3)OCO5)sc2c1,-123*
CCN1C=CC(=C2C(=O)c3ccccc3C2=O)C=C1,96
O=C(Cn1cc(C(=O)C2CC2)c2ccccc21)NCc1ccccc1,-81*
O=C(COC(=O)c1ccc(Cl)nc1)c1ccc2c(c1)OCCO2,-71*
O=C(Cn1cnc2ccccc2c1=O)c1ccccc1,-80*
CNC(=O)c1[nH]nc2c1CCc1cc(OC)ccc1-2,-105*
COc1ccccc1NC(=O)c1coc(=O)c(Br)c1,-63*
CS(=O)(=O)c1nc2c(cc1C#N)CCCC2,-85*
CC(C)c1ccc(NC(=O)c2ccc(Br)o2)cc1,-148*
O=C(Nc1ccc(O)cc1)c1cc2n(n1)C(C(F)(F)F)CC(c1ccco1)N2 (stereo unspecified),-66*
CC(C)Oc1ccc(C(=O)NCc2cccs2)cc1,-85*
CC(CCc1ccccc1)NC(=O)C(=O)Nc1ccccc1 (stereo unspecified),-149*
C=CCN=c1scc(-c2ccccc2)n1/N=C/c1ccccn1,-68*
CC(=O)c1cc(C#N)c(SCc2ccc(F)cc2)nc1C,-98*
c1ccc2nc(-c3ccc(N4CCOCC4)cc3)ccc2c1,104
COc1cc(NC(=O)C(C)C)ccc1NC(=O)c1cc2ccccc2o1,-166*
CC(=O)c1cccc(NC(=O)c2cnn3ccccc23)c1,-106*
SMILES,aSyn 5UTR act
COC(=O)c1sc2nc3c(cc2c1N)COC(C)(C)C3,-131*
COc1cc(C2Nc3cc(Cl)c(S(N)(=O)=O)cc3S(=O)(=O)N2)ccc1OCc1ccccc1 (stereo unspecified),-147*
Cc1ccc(COc2ccc(-c3nnco3)cc2)cc1,-118*
C=CCSc1nnc(-c2ccc([N+](=O)[O-])cc2)o1,-140*
O=C(NNC(=S)Nc1ccccc1)Nc1ccccc1,-92*
Cc1ccccc1NC(=O)N1CCCC(c2nc(-c3ccc(C(C)C)cc3)no2)C1 (stereo unspecified),-205*
O=C(CCOc1ccccc1)Nc1ccc(Br)cc1,-113*
CN1CCN(Cn2cc(/C=C/C(=O)c3ccccc3)c3ccccc32)CC1,-312*
COc1ccccc1-c1nnc(-c2ccc(N3CCOCC3)cc2)o1,-106*
CCOC(=O)N1CCN(C(=O)CSc2nnc(-c3ccc(C(C)(C)C)cc3)o2)CC1,-73*
O=C(NCCc1c[nH]c2ccccc12)c1cnccn1,-80*
CCC(=O)NC(/C=C/c1ccccc1)c1cc([N+](=O)[O-])c2cccnc2c1O (stereo unspecified),-94*
